For experiment [1], the system named is RAW-Dual. The experiment is described as follows: IRF Lucia reporter activity, fold change vs agonist alone; higher = enhanced IRF activity. The conditions noted are these: library stock concentration (final ~1000-fold dilution): 10 mM, agonist: MPLA (TLR4) […]. Summed up: (§1)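 Library stock was pin-tooled at 50 nL into 384-well plates of RAW-Dual macrophages (50,000 cells/well, DMEM), followed 1 h later by a PRR agonist, and the cells were kept at 37 °C, 5% CO2. Supernatant collected after 20 hours was read for IRF by QuantiLuc luminescence and for NF-κB by QuantiBlue absorbance at 620 nm. Reporter activity is fold change over agonist-alone wells, and a well counted as cytotoxic when its IncuCyte confluency was below 70% of agonist controls in both mask sets.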

For experiment [2], the system named is RAW-Dual. The experiment is described as follows: IRF Lucia reporter activity, fold change vs agonist alone; cytotoxicity flag (confluency mask): not cytotoxic; higher = enhanced IRF activity. To be noted: library stock concentration (final ~1000-fold dilution): 10 mM. Summed up:
as §1

For experiment [3], the system named is RAW-Dual. Put plainly: IRF Lucia reporter activity, fold change vs agonist alone; cytotoxicity flag (confluency mask): cytotoxic (confluency <70% of control); higher = enhanced IRF activity. To be noted: library stock concentration (final ~1000-fold dilution): 10 mM. Summed up:
as §1

Setting [4] is: cytotoxicity flag (confluency mask): not cytotoxic.
Where [5] appears, read: agonist: 3'3'-cGAMP (STING) 10 ug/mL.

Over roughly 2,900 compounds, “IRF Lucia reporter activity, fold change vs agonist alone” has its median near 0.9; the highest 2% begin near 2.8. The sample as a whole holds a higher share of the highest values than the screen did.

In the case of `CCC(C)C(NC(=O)C(C(C)CC)N(C)C(C)=O)C(=O)NC(=O)C(NC(CC(C)C)C(=O)C1(C)CO1)C(C)O` (stereo not drawn), the “IRF Lucia reporter activity” value in experiment [1] (setting [4]) was found to be 2.09; in experiment [2] (setting [5]) it was 1.55; in experiment [2] (agonist: LPS (TLR4) 0.1 ug/mL), 4.46.
As for `COc1cc2c(cc1OC)C(Cc1ccc(O)c(Oc3cc4c(cc3OC)CCN(C)C4Cc3ccc(O)cc3)c1)N(C)CC2.[O-][Cl+3]([O-])([O-])O` (stereo not drawn), the figures for the “IRF Lucia reporter activity” value in experiment [2] (setting [5]) and in experiment [2] (agonist: LPS (TLR4) 0.1 ug/mL) were 0.0548 and 0.74, respectively.
In the case of `Cc1sc2c(c1C)C(c1ccc(Cl)cc1)=NC(CC(=O)OC(C)(C)C)c1nnc(C)n1-2` (stereo not drawn), the “IRF Lucia reporter activity” value came to 0.122 in experiment [1] (cytotoxicity flag (confluency mask): cytotoxic (confluency <70% of control)), 0.193 in experiment [3] (setting [5]) and 0.185 in experiment [3] (agonist: LPS (TLR4) 0.1 ug/mL).
As to `CC(C)c1ccc2c(c1O)CCC1C3=C(CCC21C)C(=O)OC3` (stereo not drawn), the “IRF Lucia reporter activity” value is 0.917 in experiment [2] (setting [5]) and 1.25 in experiment [2] (agonist: LPS (TLR4) 0.1 ug/mL).
Consider `CCC12C=CCN3CCC4(c5ccc(OC)cc5N(C)C4C(O)(C(=O)OC)C1OC(C)=O)C32` (stereo not drawn), for which the “IRF Lucia reporter activity” value stood at 1.06 in experiment [1] (setting [4]), 0.891 in experiment [2] (setting [5]) and 1.25 in experiment [2] (agonist: LPS (TLR4) 0.1 ug/mL).

The record behind these values is the supplement of paper PMC10037445.
